The assay in a line: small-molecule microarray binders of probe aEGFR, primary screen, biochemical, biotinylated probe, 635/667 nm fluorescence (AID 1097).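 Note: probe is a biotinylated anti-EGFR antibody binding compounds printed on slides; score combines fluorescence near 667 nm and signal to noise of each spot.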 As to conditions: higher = more signal.
Consider `CCOC(=O)C1=CCC(c2cccn2C(=O)OC(C)(C)C)N(S(=O)(=O)c2ccc(C)cc2)C1` (configuration not stated), for which the composite z-score was -0.0004. The result for `CC[C@@H]1C=C(C(=O)O)[C@H](c2cccc(Cl)c2)N1S(=O)(=O)c1ccc(C)cc1` reads -0.128; that for `O=C1O[C@H](c2ccccc2)[C@H](c2ccccc2)N2[C@H]1[C@@H](C(=O)O)[C@]1(C(=O)Nc3ccccc31)[C@H]2c1ccc(OCCO)cc1`, -0.177. The same measure for `COc1ccc(NN2C(C(O)c3ccc(F)cc3)C=CC3C(=O)N(C4CCCCC4)C(=O)C32)cc1` (configuration not stated): 0.0903. The same measure for `C=CCNC(=O)[C@@H]1[C@H]2C(=O)O[C@H](c3ccccc3)[C@H](c3ccccc3)N2[C@H](c2ccc(OCCO)cc2)[C@@]12C(=O)Nc1ccc(C#CCNC(N)=O)cc12`: -0.182; for `CCCCN1CC=CC23O[C@@H]4C=CCCOC(=O)C4[C@H]2C(=O)N(CCO)[C@@H]3C1=O` (some centres not stated): -0.167.

With `CN1C(=O)C2C=CC(C(O)c3ccc([N+](=O)[O-])cc3)N(Nc3ccccc3)C2C1=O` (configuration not stated), the composite z-score was found to be 0.0089. As for `CC(C)[Si]1(C(C)C)OCc2cc(-c3ccc(-c4ccc(Cl)c(Cl)c4)o3)nc(-c3ccc(Oc4ccccc4)cc3)c21`, the composite z-score is -0.447. The result for `C=C1C(=O)C=C2CN(C(=O)c3ccccc3)[C@@](Cc3ccc(F)cc3)(C(=O)OC)[C@@H]12` reads 0.0071; that for `CN(C)C(=O)[C@]1(CCS(=O)(=O)c2ccccc2)N=C(c2ccc(OCCCO)cc2)O[C@@H]1c1ccccc1CN=[N+]=[N-]`, -0.025. The same measure for `CN1C2C=C(c3ccc(CO)cc3)C(C3C(=O)N(C(N)=O)C(=O)C32)C1C1CC1` (configuration not stated): -0.201. The result for `CCCNC(=O)[C@@]1(Sc2ccc(C)cc2)CC(=O)N(Cc2cc(C(F)(F)F)cc(C(F)(F)F)c2)[C@@H]1c1ccc(CO)cc1` reads -0.165.

The values are drawn from PubChem BioAssay.
